A549 tox-1 = kills or reduces viability of A549 cells in Nrf2 counter-screen. 0.16% of 390,000 active. AID 504648. Potency, µM (highest dose often 46 µM), most hits filed as inhibitors. A549 ARE-Fluc cells, CellTiter-Fluor viability, 18-24 h
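A549 ARE-Fluc cells in 5% FBS OPTI-MEM, 5000 cells/well, rested 2 h then exposed to compounds in concentration-response for 18-24 h at 37 °C. Viability by CellTiter-Fluor fluorescence (Ex 405/Em 525) after 30 min; luciferase luminescence (BugLite, 15 min, RT) read afterwards.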
ELG1 DNA repair = ELG1-dependent DNA repair inhibition; HEK293T ELG1-luciferase reporter, luminescence, 16 h; DNA damage induced by 5-fluorouridine; Potency, µM (highest dose often 46.1 µM), actives largely listed as inhibitors; 2.3% of 330,000 active; AID 504467; also: nearly all actives have a fitted effect of over 55% in size
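DMSO vehicle served as the neutral condition. Each well held 2,000 cells given 5-fluorouridine plus compound; after 16 hr at 37 °C/5% CO2, ONE-Glo was added and luciferase measured 30 min later.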
Nrf2 block = blocks Nrf2 signaling; A549 ARE-Fluc reporter, luciferase luminescence, 18-24 h; Potency, µM (highest dose often 46 µM), usual class: inhibitors; 2.1% of 360,000 active; AID 504444; also: nearly all actives have a fitted effect of over 60% in size
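A549 ARE_Fluc cells (5000/well, 5% FBS OPTI-MEM) pre-incubated 2 h, then treated with compounds 18-24 h at 37C/5% CO2 in concentration-response. CellTiter-Fluor viability read first; BugLite luciferase luminescence after 15 min at room temperature gives Nrf2 activity.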
Nrf2 activator = activators of Nrf2 (ARE) signaling; AREc32 ARE-luciferase reporter (MCF7-derived line), luminescence, 24 h; Potency, µM (titrated, usually from 46.1 µM), usual class: activators; 0.31% of 410,000 active; also: nearly all actives have a fitted effect of over 65% in size
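For detection, Steady-Glo was added and plates sat 30 min at RT; before that, AREc32_Fluc cells grown overnight in OPTI-MEM/5% FBS had been treated with 23 nL compound for 24 hr at 37 deg C.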
FLuc enzyme inh = counter-screen for Nrf2 inhibitors: firefly luciferase enzyme inhibition; 4% of 1,400 active; AID 720522; Potency, µM (top dose mostly 57.5 µM), most hits filed as inhibitors; purified firefly luciferase, luminescence inhibition; shares compounds with Nrf2 block; also: nearly all actives have a fitted effect of over 65% in size
Target sequence (P08659 whole entry, looked up): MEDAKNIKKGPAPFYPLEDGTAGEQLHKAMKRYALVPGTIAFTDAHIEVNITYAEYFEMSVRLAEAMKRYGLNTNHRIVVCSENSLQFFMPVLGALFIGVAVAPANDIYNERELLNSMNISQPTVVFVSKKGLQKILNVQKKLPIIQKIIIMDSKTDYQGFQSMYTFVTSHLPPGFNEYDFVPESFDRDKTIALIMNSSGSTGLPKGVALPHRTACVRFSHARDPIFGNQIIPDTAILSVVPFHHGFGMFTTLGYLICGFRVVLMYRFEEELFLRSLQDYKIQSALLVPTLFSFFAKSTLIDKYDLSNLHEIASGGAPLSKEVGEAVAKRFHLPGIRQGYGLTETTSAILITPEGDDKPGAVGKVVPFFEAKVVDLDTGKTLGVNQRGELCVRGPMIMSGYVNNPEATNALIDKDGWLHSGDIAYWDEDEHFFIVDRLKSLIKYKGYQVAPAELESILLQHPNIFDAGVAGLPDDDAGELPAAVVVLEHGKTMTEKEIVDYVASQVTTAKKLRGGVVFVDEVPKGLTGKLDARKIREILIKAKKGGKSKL
A549 tox-2 = toxic to A549 ARE-Fluc cells in Nrf2 counterscreen; shares compounds with Nrf2 block; A549 ARE-Fluc cells, cytotoxicity counterscreen; Potency, µM (doses to about 46.1 µM), usual class: inhibitors; 2% of 1,400 active;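 also: cells exposed to compounds for 18 to 24 hours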
ARE-Fluc inh = confirmation of Nrf2 inhibitors in A549 ARE reporter cells | shares compounds with Nrf2 block | A549 ARE-firefly luciferase reporter, luminescence | Potency, µM (series often up to 46.1 µM), actives largely listed as inhibitors | 74% of 1,400 active | AID 720524; also: nearly all actives have a fitted effect of over 65% in size
Numbers stand for hits; . = inactive; ? = inconclusive; / = not tested or not shown; [ ] = remark or other dose. A selection: hits, their analogues and other compounds. The true share with any hit is near 3.7%. Calls follow the shape of the dose curve; as a rule, active = well fitted curve in the direction sought with a large enough effect; inconclusive = small, poorly fitted or top-dose-only effect, or another doubt; inactive = no such curve, though single readings can be large; an effect the other way counts as inactive or inconclusive.

SMILES	A549 tox-1	ELG1 DNA repair	Nrf2 block	Nrf2 activator	FLuc enzyme inh	A549 tox-2	ARE-Fluc inh
CN(CCc1ccccc1)C(=O)c1ccc(NC(=O)Cc2ccc(NC(=O)C3CCCN(C(=O)CCc4ccccc4)C3)cc2)cc1 (configuration not stated)	.	/	1.3µM	.	.	.	4.11µM
O=C(O)CCSc1nc2ccccc2n1-c1ccccc1	.	.	5.8µM	.	.	.	5.8µM
CC(=O)c1[nH]c(C)c(C(=O)N2CCCC(Nc3cccc(F)c3)C2)c1C (configuration not stated)	.	?	.	.	/	/	/
CSCCC1NC(=O)N(C(C)C(=O)Nc2cc(Cl)cc(Cl)c2)C1=O (configuration not stated)	.	.	.	.	/	/	/
C[C@]12C[C@H](O)[C@H]3[C@@H](CCC4=CC(=O)CC[C@@]43C)[C@@H]1CC[C@@H]2C(=O)CO	.	.	0.41µM	.	.	.	1.3µM
Cc1ccc(-n2c(-c3ccc(Br)cc3)c[n+]3c2CCc2ccc4cccnc4c2-3)cc1	.	?	2.91µM	.	.	?	5.8µM
Cc1ccc(C)c(CN2CCCN(Cc3ccc(F)cc3)S2(=O)=O)c1	.	/	.	.	/	/	/
C[C@H]1C[C@H]2[C@@H]3CCC4=CC(=O)C=C[C@]4(C)[C@@]3(Cl)[C@@H](O)C[C@]2(C)[C@@]1(O)C(=O)CO	.	.	0.0146µM	.	.	.	0.0146µM
Cc1cc(C)n2ncc(C(=O)NCC(C)C)c2n1	.	/	.	/	/	/	/
COc1ccc(C(O)c2nc3ccccc3n2C)cc1OC (configuration not stated)	.[1.84 µM]	9.2µM	3.7µM	.	.	.	?
CCOC(=O)N1CCN(S(=O)(=O)N2CCCC(C(=O)NCCc3ccc(C)cc3)C2)CC1 (configuration not stated)	.	.	.	.	/	/	/
C[C@H]1C[C@H]2[C@@H]3CCC4=CC(=O)C=C[C@]4(C)[C@@]3(F)[C@@H](O)C[C@]2(C)[C@@]1(O)C(=O)CO	.	/	0.0164µM	.	.	.	0.0052µM
COc1ccc2[nH]c3c(C)c4ccncc4c(C)c3c2c1	?	?	8.2µM	.	.	?	2.6µM
COc1cc(/C=C(\C#N)c2ccccn2)ccc1OCc1ccccc1Cl	.	?	.	.	/	/	/
Cc1ccc(C(=O)NC2CCN(Cc3ccccc3)CC2)cc1S(=O)(=O)N1CCOCC1	.	.	?	.	/	/	/
O=C(NC1CCN(Cc2ccccc2)CC1)c1cccc(S(=O)(=O)Nc2ccc(Br)cc2)c1	.	.	?	.	/	/	/
CCN(CC)c1ccc(/C=C/c2ccc3ccc(OC)cc3[n+]2CC)cc1	?	?	4.6µM	.	.	?	5.2µM
CCCCNC(=O)C1=C(N)C(C(=O)Nc2ccc(C)c(S(=O)(=O)N3CCCCC3)c2)SC1=Nc1ccc(C)cc1C (configuration not stated)	.	.	?	.	/	/	/
CC(Oc1ccc(Br)cc1)C(=O)Nc1ccncc1 (configuration not stated)	.	5.2µM	8.2µM	.	.	.	/
O=C(CSc1nc(Nc2ccccc2)nc(N2CCOCC2)n1)Nc1ccc([N+](=O)[O-])cc1	.	?	/	.	/	/	/
CC1CCCN(S(=O)(=O)c2cc3c(cc2Cl)NC(=O)CO3)C1 (configuration not stated)	.	/	.	.	/	/	/
Cc1ccccc1SCC(=O)N1CCN(c2ccc(C(F)(F)F)cn2)CC1	.	?	3.7µM	.	.	.	?
COc1ccc(C)cc1NC(=O)CSc1ccc(-c2sc(C)nc2C)nn1	.	.	9.2µM	.	?	.	?
COc1cccc(-c2ncc3ccccc3c2COC(=O)N2CCCCC2)c1	.	?	5.8µM	.	.	.	?
COc1ccc(Cl)cc1NC(=O)CSc1nc(N2CCCCC2)nc(N2CCCCC2)n1	.	.	/	.	/	/	/
SMILES	A549 tox-1	ELG1 DNA repair	Nrf2 block	Nrf2 activator	FLuc enzyme inh	A549 tox-2	ARE-Fluc inh
COc1ccc(NC(=O)C2CCC(=O)N2C(=O)OCc2ccccc2)cc1 (configuration not stated)	?	.	?	.	/	/	/
CC(=O)Nc1cccc(C(=O)OC(C)C(=O)NCc2ccc3c(c2)OCO3)c1 (configuration not stated)	.	.	.	.	/	/	/
CN(C)c1ccc(C(C(=O)NC2CCCC2)N(C(=O)c2ccco2)C2CC2)cc1 (configuration not stated)	.	.	.	.	/	/	/
COc1ccc(CC(=O)Nc2nnc(C(C)(C)C)s2)cc1OC	.	?	9.2µM	.	.	.	.
CCOc1ccc(C(=O)Nc2ccc3nc(SCC(=O)N(C)c4ccccc4)sc3c2)cc1	.	/	5.8µM	.	?	.	8.2µM
O=C(CSc1nnc(Cn2nnc3ccccc32)o1)N(Cc1ccc(Cl)cc1)c1ccccc1	?	.	5.8µM	.	.	.	9.2µM
CN(Cc1ccccc1F)c1nc(-c2cccnc2)nc2ccccc12	.	?	?	.	/	/	/
Cc1ccnc(NC(=O)CCC(=O)c2cccs2)c1	.	?	?	.	/	/	/
COc1ccc(CNC(=O)c2cccc(S(=O)(=O)N3CCCCC3)c2)cc1OC	.	?	5.2µM	.	.	.	5.8µM
COc1ccc(-c2csc(NC(=O)Cc3ccccc3)n2)cc1OC	.	.	2.59µM	.	.	.	/
Cn1c(=O)c2c(nc(NCc3ccco3)n2C/C=C/c2ccccc2)n(C)c1=O	?	4.6µM	4.1µM	.	.	.	7.3µM
COc1ccc(-c2c(C#N)c(N)nc(Sc3ccc(Cl)cc3)c2C#N)cc1	.	?	?	.	/	/	/
CC1CCN(C(=O)CSc2nc3c(cnn3-c3ccc(Cl)cc3)c(=O)[nH]2)CC1	.	.	.	.	/	/	/
COc1ccc(-c2nc3ccccc3c(=O)n2Cc2ccc(CNC(=O)CO)cc2)cc1COc1ccc(NC(C)=O)cc1	.	/	?	/	/	/	/
O=C(Nc1nc(-c2ccccn2)cs1)C1CC1	.	?	.	.	/	/	/
CSc1ccc(CN(C)C(=O)c2cccc(S(=O)(=O)N3CCN(Cc4ccccc4)CC3)c2)cc1	.	?	5.8µM	.	.	.	?
CCCCn1c(SCC(=O)Nc2nnc(C(C)C)s2)nc2c1c(=O)n(C)c(=O)n2C	?	18.4µM	7.31µM	.	.	.	16.4µM
CC12C=CC(=O)C=C1CCC1C3CCC(O)(C(=O)CO)C3(C)CC(O)C12F (configuration not stated)	.	/	0.0103µM	.	.	.	0.0103µM
CCN1CCS/C1=C\C=C\C1=[N+](CC)CCS1	?	0.58µM	1.6µM	.	.	?	6.5µM
Cc1ccc(NC(=O)C2CCCN(C(=O)c3ccc(Cl)cc3)C2)cc1S(=O)(=O)N1CCOCC1 (configuration not stated)	?	?	7.3µM	.	.	.	13µM
O=C(CCl)Nc1ccccc1C(=O)c1ccccc1	.	.	.	.	/	/	/
O=C(NCc1cccs1)C1Cc2c(-c3ccc(Cl)cc3)ccnc2O1 (configuration not stated)	/	/	/	.[9.22 µM]	/	/	/
